High-throughput results from PubChem BioAssay.
POLK inh: inhibitors of human DNA polymerase kappa; AID 588579; 0.53% of 400,000 active; purified Pol kappa, fluorescent DNA synthesis assay, 10 min; Q9UBT6; Potency, µM (titrated, usually from 107 µM), for inactives: top-dose activity, negative = inhibition, actives largely listed as inhibitors; also: potency is read from the fitted curve at half-maximal effect; % is scaled to controls: 0 for no effect and ±100 for the full control effect
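First, compounds were pin-transferred onto 10 nM Pol kappa. After 15 min at room temperature, substrate was added to 50 nM final. Fluorescence was then measured kinetically at 0 and 10 min.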
POLB inh: inhibitors of human DNA polymerase beta; Pol beta primer extension/strand displacement, fluorescence kinetic; 1.3% of 340,000 active; Potency, µM (doses to about 114 µM), inactives show at the top dose activity change, negative = inhibition, most hits filed as inhibitors; P06746; also: potency is read from the fitted curve at half-maximal effect; % is scaled to controls: 0 for no effect and ±100 for the full control effect
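Pol beta (10 nM) and compounds were preincubated 15 min at room temperature, then 50 nM substrate (final) started primer extension/strand displacement. Reads were taken at 0 and 10 min; concentration-response data were fitted to a four-parameter Hill equation.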
WRN helicase inh: inhibitors of human WRN helicase; Q14191; WRN helicase unwinding, fluorescent forked duplex, kinetic; Potency, µM (series often up to 114 µM), for the others: at the top dose activity change, negative = inhibition, actives largely listed as inhibitors; 0.46% of 360,000 active; AID 651768; also: potency is read from the fitted curve at half-maximal effect; % is scaled to controls: 0 for no effect and ±100 for the full control effect; nearly all actives have a fitted effect of over 55% in size
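WRN at 20 nM final preincubated with compound 15 min at room temperature; reaction started with 100 nM fluorophore/quencher forked duplex oligonucleotide and 2 mM ATP final. Unwinding followed kinetically by red fluorescence (ex 525, em 598 nm).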
PI5P4Ka inh: inhibitors of human PI5P4K alpha | 1.2% of 330,000 active | max response, % | P48426 | PI5P4Kalpha enzyme, ADP-Glo luminescence, 60 min; active compounds read low; active = max response of -50% or lower; inconclusive = between -30% and -50%; inactive = -30% or higher; also: value at the top dose of about 77 µM; % is scaled to controls: 0 for no effect and ±100 for the full control effect
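Reactions run in 0.038 M HEPES pH 7.4, 0.28 mM EGTA, 0.1% CHAPS and 5% DMSO, with PI5P4Kalpha, substrate, compound and 5 microM ATP final, one hour at room temperature. Readout is ADP-Glo luminescence.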
POLI inh: DNA polymerase iota (human) inhibition | Q9UNA4 | Pol iota fluorescent replication assay, 10 min | Potency, µM (doses to about 115 µM), for inactives: at the top dose activity, negative = inhibition, hits mostly inhibitors | 1% of 390,000 active | AID 588590; also: potency is read from the fitted curve at half-maximal effect
Target sequence (Q9UNA4 whole entry, looked up): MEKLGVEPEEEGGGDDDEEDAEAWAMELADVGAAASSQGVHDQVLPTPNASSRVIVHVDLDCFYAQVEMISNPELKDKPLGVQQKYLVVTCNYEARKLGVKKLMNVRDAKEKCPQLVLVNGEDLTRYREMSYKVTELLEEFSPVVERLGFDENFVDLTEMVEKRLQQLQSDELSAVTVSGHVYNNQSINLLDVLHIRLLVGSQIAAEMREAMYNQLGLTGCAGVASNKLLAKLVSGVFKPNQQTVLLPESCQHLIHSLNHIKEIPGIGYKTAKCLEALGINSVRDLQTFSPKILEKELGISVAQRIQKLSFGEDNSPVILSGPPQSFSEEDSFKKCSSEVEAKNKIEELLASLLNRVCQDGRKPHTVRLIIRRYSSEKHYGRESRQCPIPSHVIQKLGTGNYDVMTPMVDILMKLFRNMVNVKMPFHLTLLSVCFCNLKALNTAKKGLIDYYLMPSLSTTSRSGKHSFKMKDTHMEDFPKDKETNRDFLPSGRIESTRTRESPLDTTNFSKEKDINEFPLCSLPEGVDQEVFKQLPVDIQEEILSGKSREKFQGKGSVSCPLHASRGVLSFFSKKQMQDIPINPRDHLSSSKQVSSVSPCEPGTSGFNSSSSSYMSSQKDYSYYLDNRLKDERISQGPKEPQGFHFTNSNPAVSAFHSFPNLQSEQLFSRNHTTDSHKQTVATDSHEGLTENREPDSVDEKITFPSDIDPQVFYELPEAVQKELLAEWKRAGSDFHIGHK
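Fluorescent replication assay read twice, at 0 min and 10 min after adding 50 nM (final) substrate. Enzyme (10 nM) and compounds were first incubated 15 min at room temperature; enzyme-free buffer wells were negative controls.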
Pol eta inh: DNA polymerase eta (human) inhibition. 1.2% of 390,000 active. Potency, µM (top dose mostly 114 µM), for inactives: at the top dose activity change, negative = inhibition, usual class: inhibitors. recombinant Pol eta, fluorescent DNA replication assay. Q9Y253; also: potency is read from the fitted curve at half-maximal effect; % is scaled to controls: 0 for no effect and ±100 for the full control effect
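Pol eta at 10 nM preincubated with compounds 15 min at room temperature; reaction started with fluorescent substrate (50 nM final) and read kinetically at 0 and 10 min.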
The depositor's hits bear a star; u = inconclusive; x = no result shown; [ ] = another dose, or the depositor's remark. Rows were chosen to be rich in hits. Some 2.8% of all compounds tested hit in one or more screens of this group. Unless noted, calls follow the shape of the dose curve; as a rule, active = well fitted curve in the direction sought with a large enough effect; inconclusive = small, poorly fitted or top-dose-only effect, or another doubt; inactive = no such curve, though single readings can be large; an effect the other way counts as inactive or inconclusive.

SMILES	POLK inh	POLB inh	WRN helicase inh	PI5P4Ka inh	POLI inh	Pol eta inh
O=Cc1ccc(/C=C2\C=Cc3ccccc32)cc1	2%	x	x	x	-3%	x
CCN1C(=O)CC(C(=O)NC)SC1=Nc1cc(Cl)c(O)c(Cl)c1 (centres undefined)	-9%	-11%	9%	-17	89µM*	1%
O=c1cc(CN2CCN(c3ccc(O)cc3)CC2)nc2scc(-c3ccccc3)n12	-20%	11µM*	-14%	u	u	-18%
CCn1c(CC(=O)Nc2ccccc2Cl)nnc1SCC(=O)NC1CCCC1	-8%	1%	4%	0	-14%	5%
CC(CCc1ccccc1)NC(=O)Cn1ncc2c3ccccc3n(Cc3cccc(Cl)c3)c2c1=O (centres undefined)	-24%	18µM*	x	x	u	u
CCC(C(=O)N1CCN(c2ccccc2)CC1)n1nc(C)c2sc3ccccc3c2c1=O (centres undefined)	-10%	3%	x	x	20%	-16%
O=C(COC(=O)CCc1nc2ccccc2c(=O)[nH]1)Nc1ccccc1	-13%	x	u	-4	-13%	-6%
Nc1cc(N)cc(-c2nc3ccccc3[nH]2)c1	-4%	-1%	-25%	-64*	16%	u
CC1=C(C(=O)OC(C)C)C(c2ccc(C)o2)C(C(=O)OC(C)C)=C(C)N1	-14%	12%	-14%	0	-29%	-13%
Cn1cc(S(=O)(=O)N2CCCCC2)cc1C(=O)N1CCN(c2ccc(F)cc2)CC1	-3%[60.1 µM]	23%	x	x	-15%	-7%
Cc1ccc(-n2nc(C(=O)N3CCN(c4cc(Cl)ccc4C)CC3)c(=O)n(C)c2=O)cc1	-6%[60.1 µM]	2%	x	x	16%	-19%
Cc1ccc(S(=O)(=O)Nc2ccc(Br)cc2C(NCC(=O)O)c2ccccc2)cc1 (centres undefined)	-20%	-15%	-8%	6	-1%	-5%
Cn1c(/C(C#N)=C/c2ccccc2Br)nc2ccccc21	u	6%	x	x	79µM*	x
CC1/C=C/C=C/C=C/C=C/C=C/C=C/C=C/C(OC2OC(C)C(O)C(N)C2O)CC2O[C@@](O)(CC(O)CC(O)C(O)CCC(O)CC(O)CC(=O)OC(C)[C@H](C)C1O)CC(O)C2C(=O)O (some centres undefined)	3.5µM*	x	x	x	x	x
Cc1cc(=O)c2cc3nc(-c4cccnc4)oc3c(Br)c2o1	x	40µM*	x	x	x	x
CN1CCC(N2CCN(c3cccc(C(F)(F)F)c3)CC2)CC1	1%	2%	-1%	x	35µM*	-8%
CCC(=O)Oc1ccc(C/C(=N\O)c2ccc(O)cc2O)o1	28µM*	u	-16%[57.1 µM]	x	20µM*	79µM*
O=C(O)c1ccccc1O[C@@H]1O[C@H](C(=O)O)[C@@H](O)[C@H](O)[C@H]1O	21%[60.1 µM]	x	x	x	x	x
O=C(O)c1ccc(COc2ccccc2[N+](=O)[O-])o1	-9%	u	-1%[11.6 µM]	1	0%	13µM*
Cc1ccccc1C(=O)O/N=C(\N)c1cccc([N+](=O)[O-])c1	0%	u	-9%	x	-23%	-9%
OCc1ccccc1O	-5%[60.1 µM]	x	x	x	x	x
O=[N+]([O-])c1ccc2nc(-c3ccccc3)n(OCc3ccc(Cl)cc3)c2c1	u	28µM*	-15%[57.1 µM]	-26	-5%	16µM*
Cc1nn(-c2ccccc2)c(Cl)c1/C=C1\SC(=S)NC1=O	-2%	7%	-15%[11.6 µM]	x	-22%	u
Cc1ccc(NC(=O)CC2Nc3cccc4cccc(c34)NC2=O)cc1 (centres undefined)	u	-21%	x	x	5µM*	-20%
Cc1cc(C)cc(NC(=O)c2ccc(Cn3nc(C)c(Cl)c3C)o2)c1	-5%	-20%	-7%	-2	6%	-15%
SMILES	POLK inh	POLB inh	WRN helicase inh	PI5P4Ka inh	POLI inh	Pol eta inh
CC(CC(=O)Nc1ncc([N+](=O)[O-])s1)c1ccccc1 (centres undefined)	-20%	-9%	-13%	-28	17%	2%
CC(C)=CCc1c(O)cc2oc3c(CC=C(C)C)c(O)c(O)c(CC=C(C)C)c3c(=O)c2c1O	79µM*	45µM*	-7%[11.6 µM]	u	u	40µM*
CCOc1cc(C2C(C#N)=C(N)OC3=C2C(=O)CC(C)(C)C3)cc([N+](=O)[O-])c1O (centres undefined)	-9%	37%	-2%	3	0%	4%
COC(=O)c1scc(-c2ccc(C)cc2)c1S(=O)(=O)N1CCN(c2ccc(C)cc2C)CC1	-14%	-26%	x	x	-2%	-8%
COc1ccc2nc(NC(=O)c3nc(S(=O)(=O)Cc4ccccc4F)ncc3Cl)sc2c1	u	5.6µM*	x	x	u	u
Cc1cc(N=Nc2ccc(C)c(N=Nc3cc(C)c(N)cc3N)c2)c(N)cc1N	50µM*	u	-7%[11.6 µM]	-28	u	-9%
CSCC(=O)N1CCC(n2nccc2NC(=O)c2ccc3c(c2)OCO3)CC1	79µM*	11%	1%	7	u	-19%
O=C(Nc1ccc(C(=O)OCc2cc(=O)n3c4c(sc3n2)CCCC4)cc1)c1cccc(F)c1	-7%[60.1 µM]	-18%	x	x	6%	-9%
CCOc1ccc(NC(=O)CCS(=O)(=O)c2ccc(Br)s2)cc1	-28%	28µM*	x	x	8%	u
CNc1ccc(/C=C2\C=Cc3ccccc32)cc1Cl	-14%	x	x	x	-6%	x
CCOC(=O)c1sc(NC(=O)c2nc3ncccn3n2)c(C(=O)OC)c1C	-16%	16%	x	x	-4%	-10%
CCOC(=O)c1scc(-c2ccccc2)c1S(=O)(=O)N1CCN(c2ccc(Cl)cc2)CC1	-2%	u	x	x	24%	-25%
O=C(O)CCc1ccc(-c2cccs2)n1-c1ccc(C(=O)O)cc1	u	u	-8%[57.1 µM]	-5	u	32µM*
Cc1ccc(C2C3=C(CCCC3=O)Nc3[nH]c(=S)[nH]c(=O)c32)cc1 (centres undefined)	-20%	7%	4%	x	u	2%
CCOC(=O)c1ccccc1NC(=O)Cn1c(=O)n(CCC(=O)N2CCc3ccccc3C2)c(=O)c2ccccc21	0%	-17%	x	x	-14%	-17%
